pPAFAH FP inh = pPAFAH (human) enzyme inhibition; Q13093; recombinant pPAFAH, FP-rhodamine probe fluorescence polarization; inhibition, % at 3.39 µM; actives 1.5% (n = 330,000); AID 463082;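 active = inhibition above the mean inhibition across the screen plus 3 SD, cut at about 25% in these data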;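 also: inhibitors block binding of the rhodamine activity-based probe so polarization drops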
PAFAH1B3 inh = PAFAH1B3 (human) inhibition; Q15102; recombinant PAFAH1B3, FP-rhodamine probe, fluorescence polarization; inhibition, % at 3.39 µM; actives 0.28% (n = 340,000); AID 492972;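 active = inhibition above the screen-wide average of all tested compounds plus 3 SD, cut at about 25% in these data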
Target sequence (Q15102 whole entry, looked up): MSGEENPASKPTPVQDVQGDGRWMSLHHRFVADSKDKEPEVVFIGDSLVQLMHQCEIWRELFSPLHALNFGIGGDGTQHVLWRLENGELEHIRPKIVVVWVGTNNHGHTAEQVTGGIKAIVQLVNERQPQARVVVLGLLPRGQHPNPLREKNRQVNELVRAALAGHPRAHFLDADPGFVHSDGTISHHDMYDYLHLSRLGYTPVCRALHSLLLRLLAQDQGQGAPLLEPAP
PP5 primary = blocks human protein phosphatase 5 activity; inhibition, % at 6.7 µM; P53041; actives 0.18% (n = 320,000); purified PP5c, OMFP substrate fluorescence; AID 1987;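 active = inhibition above the campaign's mean inhibition across all tested compounds plus 3 SD, cut at about 9.5% in these data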
Target sequence (P53041 whole entry, looked up): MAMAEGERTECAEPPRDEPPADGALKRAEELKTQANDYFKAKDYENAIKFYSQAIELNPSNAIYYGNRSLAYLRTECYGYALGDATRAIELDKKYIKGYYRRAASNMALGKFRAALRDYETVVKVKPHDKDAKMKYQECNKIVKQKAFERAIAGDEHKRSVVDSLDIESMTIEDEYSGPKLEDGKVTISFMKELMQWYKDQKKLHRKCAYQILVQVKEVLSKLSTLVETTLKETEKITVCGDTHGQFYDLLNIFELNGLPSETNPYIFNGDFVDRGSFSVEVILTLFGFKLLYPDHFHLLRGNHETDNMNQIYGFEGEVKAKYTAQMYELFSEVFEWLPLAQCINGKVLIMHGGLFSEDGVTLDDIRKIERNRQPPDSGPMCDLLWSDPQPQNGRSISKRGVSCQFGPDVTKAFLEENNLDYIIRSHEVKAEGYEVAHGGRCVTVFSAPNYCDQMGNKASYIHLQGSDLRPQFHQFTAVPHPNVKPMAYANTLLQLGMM
PAFAH2 FP inh = inhibitors of human PAFAH2; recombinant PAFAH2, FP-rhodamine activity probe, fluorescence polarization; inhibition, % at 3.39 µM; Q99487; actives 0.99% (n = 340,000);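 active = inhibition above the mean over all tested compounds plus 3 SD, cut at about 30% in these data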;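 also: inhibitors block probe labeling of enzyme so polarization drops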
PAFAH1B2 FP inh = blocks human PAF acetylhydrolase 1b catalytic subunit 2 | actives 1.2% (n = 340,000) | inhibition, % at 3.39 µM | recombinant PAFAH1B2, FP-rhodamine activity probe, fluorescence polarization | P68402;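 active = inhibition above the mean of all tested compounds plus 3 SD, cut at about 24% in these data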
CTSL1 counter = counter-screen for PFM18AAP inhibitors: inhibitors of F. hepatica cathepsin L1; inhibition, % at 5.96 µM; AID 1906; actives 0.49% (n = 300,000); recombinant F. hepatica cathepsin L1, Z-Leu-Arg-MCA fluorescence;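 active = inhibition above the mean of all tested compounds plus 3 SD, set per screening campaign, cut at about 17% in these data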
pPAFAH confirm = pPAFAH (human) inhibition, confirmed; inhibition, % at 3.39 µM; AID 463230; shares compounds with pPAFAH FP inh; recombinant pPAFAH, FP-Rh probe fluorescence polarization; actives 72% (n = 2,300);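 active = mean inhibition of the triplicate above the hit cutoff set for the earlier primary screen, cut at about 25% in these data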
Hits are given with their value; 0 = inactive; - = no result given. Compounds with a hit are over-represented: about 3% of the library has one in this group of screens.

SMILES | pPAFAH FP inh | PAFAH1B3 inh | PP5 primary | PAFAH2 FP inh | PAFAH1B2 FP inh | CTSL1 counter | pPAFAH confirm
Cc1oc(-c2cccs2)nc1CN1CCC(CO)(CCOc2ccccc2)CC1 | 0 | 0 | 0 | 0 | 0 | 0 | -
COc1ccc(NC(=O)c2cc3c(-c4ccc(OC)c(OC)c4)nn(C)c3s2)cc1OC | 46.1 | 0 | 0 | 0 | 0 | 0 | 43.1
COc1ccc(-c2csc(NC(=O)c3ccc(C(C)(C)C)cc3)c2C(=O)O)cc1 | 36.8 | - | 0 | - | - | 0 | 40.9
COc1cccc(CSc2nccn2C)c1 | 0 | 0 | 0 | 0 | 0 | 0 | -
CN(CCCCCCCCC(=O)/C=N/O)Cc1ccccc1 | 0 | 0 | 0 | 0 | 0 | 0 | -
Cc1cc(NC(=O)CSc2sc3c(O)cc(=O)[nH]c3c2C#N)ccc1Br | 52 | 0 | 0 | 0 | 0 | 0 | 27
CC(=O)[C@]1(O)Cc2c(O)c3c(c(O)c2[C@@H](O[C@H]2C[C@H](N)[C@H](O)[C@H](C)O2)C1)C(=O)c1ccccc1C3=O | 59.2 | - | 0 | - | - | 0 | 68.6
CCOc1ccc2c(c1)C(=O)c1cc(OCC(=O)O)ccc1-2 | 36.9 | 0 | 0 | 0 | 0 | 0 | 0
Cc1ccc(OC(C)C(=O)Nc2ccc(S(=O)(=O)Nc3cc(C)on3)cc2)cc1 (configuration not stated) | 0 | 0 | 0 | 0 | 0 | 0 | -
O=C(N/N=C1/CCSC1)c1cc(Br)ccc1O | 37 | 0 | 0 | 0 | 0 | 0 | 0
Cc1ccc(NC(=O)CCNS(=O)(=O)c2ccccc2)c(C(=O)c2ccccc2)c1 | 0 | 0 | 0 | 0 | 0 | 0 | -
Cc1ccc(OCC(=O)N/N=C/C=C/c2ccco2)cc1 | 51 | 0 | 0 | 0 | 0 | 0 | 0
COc1ccc2[nH]cc(CCNC(=O)Cn3cc(C)c(=O)[nH]c3=O)c2c1 | - | 0 | - | 0 | 0 | - | -
CC1Cc2ccccc2N1CC(=O)NCc1ccccc1Cl (configuration not stated) | 0 | 0 | 0 | 0 | 0 | 0 | -
CCc1ccc(Nc2n[n+](-c3ccccc3)c(-c3c(Cl)cccc3Cl)s2)cc1 | 56 | 0 | 0 | 0 | 0 | 0 | 34
CCCC(C(=O)NCC1CCCO1)N(Cc1ccco1)C(=O)CNS(=O)(=O)c1ccccc1 (configuration not stated) | 0 | 0 | 0 | 0 | 0 | 0 | -
O=C(COc1ccc2ccccc2c1)Nc1cccc(C(=O)Nc2ccccc2C(=O)O)c1 | 0 | 0 | 0 | 0 | 0 | 0 | -
COCCN=C1Sc2nc3ccc(C)cc3cc2CN1Cc1cccs1 | 40 | 0 | 0 | 0 | 0 | 0 | 60
O=c1c2ccccc2nc(-c2ccco2)n1CCc1ccc(O)cc1 | 0 | 0 | 0 | 0 | 0 | 0 | -
Cc1ccc(N=C2NC(=O)/C(=C/C=C/c3ccco3)S2)cc1 | 68.2 | 0 | 0 | 0 | 0 | 0 | 33.1
CCN(CC)c1ccc(-c2nn3c(-c4n[nH]c5c4CCC5)nnc3s2)cc1 | 35.2 | 0 | 0 | 0 | 0 | 0 | 45.4
Nc1ccc(C(=O)N/N=C\c2cc(N=Nc3cccc4ccccc34)ccc2O)cc1 | 77 | 0 | 0 | 0 | 0 | 0 | 53
Cc1ccc2c(c1)N(CCC(=O)NC1CCCCC1C)C(=O)CO2 (configuration not stated) | 0 | 0 | 0 | 0 | 0 | 0 | -
COc1ccc(CN2C(=O)c3cccc4cccc2c34)cc1F | 0 | 0 | 0 | 0 | 0 | 0 | -
Cc1ccc(C)c(Cn2nnc3c(=O)[nH]c(C4CCN(S(=O)(=O)c5ccc(S(=O)(=O)NC6CC6)cc5)CC4)nc32)c1 | 42 | 0 | 0 | 0 | 0 | 0 | 47
SMILES | pPAFAH FP inh | PAFAH1B3 inh | PP5 primary | PAFAH2 FP inh | PAFAH1B2 FP inh | CTSL1 counter | pPAFAH confirm
O=C(O)C1Nc2c(O)cc(Cl)c([N+](=O)[O-])c2C2C=CCC12 (configuration not stated) | 90 | 63 | 0 | 77 | 51 | 0 | 39
NC(=O)c1ccc(-n2nnnc2SCC(=O)c2ccc(O)c(O)c2)cc1 | 37 | 0 | 0 | 0 | 0 | 0 | 67
Cc1ccc(C)c(OC(=O)c2cncc(Br)c2)c1 | 0 | 0 | 0 | 0 | 0 | 0 | -
COc1cc(/C=N/NC(=O)c2cccc(NC(=O)c3ccccc3C)c2)ccc1O | 0 | 0 | 0 | 0 | 0 | 0 | -
C/C(=N\NC(=O)c1cc(O)ccc1O)c1cccc(NC(=O)c2cccc(Cl)c2)c1 | 38 | 0 | 0 | 0 | 0 | 0 | 0
O=C(COC(=O)c1ccc(Cl)c(S(=O)(=O)NCc2ccccc2)c1)NC1CC1 | 0 | 0 | 0 | 0 | 0 | - | -
Cc1ccc(CNC(=O)/C=C/c2ccc(S(=O)(=O)NCc3ccco3)cc2)cc1 | 0 | 0 | 0 | 0 | 0 | 0 | -
O=C1NC(=Nc2ccccc2)S/C1=C\C=C\c1ccco1 | 60.4 | 0 | 0 | 0 | 0 | 0 | 38.4
COc1ccc(C2C(C#N)=C(N)Oc3cc(N)ccc32)cc1 (configuration not stated) | - | 0 | - | 0 | 0 | - | -
S=c1[nH]nc(-c2cc3c(s2)-c2ccccc2CC3)o1 | 38 | 0 | 0 | 0 | 0 | 0 | 62
COc1ccccc1C(=O)NCCC(=O)NCc1ccccn1 | 0 | 0 | 0 | 0 | 0 | - | -
COc1ccc(S(=O)(=O)N2CCN(C(=O)c3cc(-c4ccc(C)cc4)n[nH]3)CC2)cc1 | 0 | 0 | 0 | 0 | 0 | 0 | -
CC(=O)Nc1ccc(C=NNc2ccc(S(=O)(=O)Nc3ccccc3C(=O)O)cc2[N+](=O)[O-])cc1 | 64 | 27 | - | 0 | 26 | - | 66
COc1cc(NC(c2ccccc2)c2ccccc2)cc(OC)c1OC | 44.1 | 0 | 0 | 0 | 0 | 0 | 42.8
COc1cc(NS(=O)(=O)c2c(C(=O)N3CCOCC3)c(C)n(C)c2C)cc(OC)c1OC | 0 | 0 | 0 | 0 | 0 | 0 | -
N#CC1=C(N)Oc2cc(N)ccc2C1c1ccc(Cl)cc1 (configuration not stated) | 42.7 | 0 | 0 | 0 | 0 | 0 | 0
CNc1ccc(Br)cc(C(=O)/C=C/c2cccc(OC)c2OC)c1=O | 0 | 0 | 0 | 0 | 0 | 0 | -
CCc1ccc(S(=O)(=O)Nc2ccc(O)c3c(=O)cc(-c4ccccc4Cl)oc23)cc1 | 0 | 0 | 0 | 0 | 0 | 0 | -
COc1cccc2c1C(=O)c1c(O)c3c(c(O)c1C2=O)C[C@@](O)(C(=O)CO)C[C@@H]3O[C@H]1C[C@H](N)[C@@H](O)[C@H](C)O1 | 60.5 | 42.9 | 0 | 55.0 | 51.4 | 0 | 44.6
O=[N+]([O-])C1=C(Nc2cccc3ccccc23)CS(=O)(=O)C1 | 38.8 | 0 | 0 | 0 | 0 | 0 | 0
Cc1onc(-c2ccccc2)c1C(=O)Nc1cccc(S(=O)(=O)N2CCCCC2)c1 | 0 | 0 | - | 0 | 0 | - | -
O=c1c(O)cccc2cc(O)c(O)c(O)c12 | 93.6 | 42.0 | 0 | 86.6 | 34.7 | 0 | 87.9
CCOc1ccc(NS(=O)(=O)c2ccc(C(=O)NCC3(N(C)C)CCCCC3)cc2)cc1 | 52 | 0 | 0 | 0 | 0 | 0 | 45
N#C/C(=C\c1cccnc1)C(=O)Nc1ccc(O)cc1F | 0 | 0 | 0 | 0 | 0 | 0 | -
Clc1ccc(-c2noc(COc3ccccc3)n2)cc1 | 0 | 0 | 0 | 0 | 0 | 0 | -
